# Measured values published in ChEMBL document CHEMBL1961873, “Compounds: GSK PKIS; Assays: Nanosyn kinase panel” (2012).
# Key:
# [1] = target: RAC-alpha serine/threonine-protein kinase (Homo sapiens) (UniProt P31749); settings: at 0.1 µM
# [2] = target: RAC-alpha serine/threonine-protein kinase (Homo sapiens) (UniProt P31749); settings: at 1 µM
# [3] = target: RAC-beta serine/threonine-protein kinase (Homo sapiens) (UniProt P31751); settings: at 0.1 µM
# [4] = target: RAC-beta serine/threonine-protein kinase (Homo sapiens) (UniProt P31751); settings: at 1 µM
# [5] = target: RAC-gamma serine/threonine-protein kinase (Homo sapiens) (UniProt Q9Y243); settings: at 0.1 µM
# [6] = target: RAC-gamma serine/threonine-protein kinase (Homo sapiens) (UniProt Q9Y243); settings: at 1 µM
# [7] = target: G protein-coupled receptor kinase 6 (Homo sapiens) (UniProt P43250); settings: at 0.1 µM
# [8] = target: G protein-coupled receptor kinase 6 (Homo sapiens) (UniProt P43250); settings: at 1 µM
# [9] = target: T1, Rhodopsin kinase GRK7 (Homo sapiens) (UniProt Q8WTQ7); settings: at 0.1 µM
# T1 sequence (whole entry): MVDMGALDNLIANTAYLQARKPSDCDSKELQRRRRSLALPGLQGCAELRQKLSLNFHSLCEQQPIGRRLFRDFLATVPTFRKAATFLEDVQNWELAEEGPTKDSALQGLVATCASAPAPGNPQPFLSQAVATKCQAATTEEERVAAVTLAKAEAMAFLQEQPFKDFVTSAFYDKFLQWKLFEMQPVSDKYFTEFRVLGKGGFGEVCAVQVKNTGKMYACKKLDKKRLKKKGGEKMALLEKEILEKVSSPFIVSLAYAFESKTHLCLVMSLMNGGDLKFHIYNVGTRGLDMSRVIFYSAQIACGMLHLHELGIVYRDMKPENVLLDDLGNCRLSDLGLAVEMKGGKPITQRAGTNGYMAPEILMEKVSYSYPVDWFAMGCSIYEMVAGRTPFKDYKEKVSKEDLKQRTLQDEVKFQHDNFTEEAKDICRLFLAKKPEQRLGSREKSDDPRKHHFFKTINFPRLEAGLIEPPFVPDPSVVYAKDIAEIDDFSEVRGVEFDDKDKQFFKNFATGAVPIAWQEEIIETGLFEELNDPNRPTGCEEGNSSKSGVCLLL
# [10] = target: T1, Rhodopsin kinase GRK7 (Homo sapiens); settings: at 1 µM
# Sequence of RAC-alpha serine/threonine-protein kinase (Homo sapiens) (P31749 whole entry): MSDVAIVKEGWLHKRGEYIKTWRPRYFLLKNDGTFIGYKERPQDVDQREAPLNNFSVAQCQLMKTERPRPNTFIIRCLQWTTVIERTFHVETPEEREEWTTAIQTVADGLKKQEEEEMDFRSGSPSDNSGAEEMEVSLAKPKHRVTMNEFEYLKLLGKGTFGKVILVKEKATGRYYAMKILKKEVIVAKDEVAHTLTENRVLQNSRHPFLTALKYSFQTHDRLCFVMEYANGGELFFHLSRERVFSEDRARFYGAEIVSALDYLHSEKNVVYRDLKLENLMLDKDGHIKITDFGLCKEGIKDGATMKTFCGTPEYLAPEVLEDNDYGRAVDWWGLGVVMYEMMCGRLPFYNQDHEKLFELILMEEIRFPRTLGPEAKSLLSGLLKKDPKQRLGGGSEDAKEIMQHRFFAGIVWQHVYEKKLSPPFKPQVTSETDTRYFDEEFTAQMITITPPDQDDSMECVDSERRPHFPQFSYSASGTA
# Sequence of G protein-coupled receptor kinase 6 (Homo sapiens) (P43250 whole entry, looked up): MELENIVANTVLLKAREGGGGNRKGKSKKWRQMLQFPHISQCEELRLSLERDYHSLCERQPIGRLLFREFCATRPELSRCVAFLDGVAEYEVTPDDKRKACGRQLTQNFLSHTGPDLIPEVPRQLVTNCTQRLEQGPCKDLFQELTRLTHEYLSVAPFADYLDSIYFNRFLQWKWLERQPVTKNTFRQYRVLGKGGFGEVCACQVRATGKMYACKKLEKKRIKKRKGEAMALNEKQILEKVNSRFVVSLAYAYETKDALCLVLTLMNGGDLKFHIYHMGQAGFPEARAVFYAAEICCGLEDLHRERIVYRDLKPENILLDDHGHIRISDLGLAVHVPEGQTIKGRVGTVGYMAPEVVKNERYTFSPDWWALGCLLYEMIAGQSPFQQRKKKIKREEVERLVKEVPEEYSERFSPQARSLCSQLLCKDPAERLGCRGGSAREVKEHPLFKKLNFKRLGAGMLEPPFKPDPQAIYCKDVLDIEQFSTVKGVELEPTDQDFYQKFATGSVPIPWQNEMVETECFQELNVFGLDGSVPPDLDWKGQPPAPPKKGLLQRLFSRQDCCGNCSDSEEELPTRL
# Sequence of RAC-gamma serine/threonine-protein kinase (Homo sapiens) (Q9Y243 whole entry): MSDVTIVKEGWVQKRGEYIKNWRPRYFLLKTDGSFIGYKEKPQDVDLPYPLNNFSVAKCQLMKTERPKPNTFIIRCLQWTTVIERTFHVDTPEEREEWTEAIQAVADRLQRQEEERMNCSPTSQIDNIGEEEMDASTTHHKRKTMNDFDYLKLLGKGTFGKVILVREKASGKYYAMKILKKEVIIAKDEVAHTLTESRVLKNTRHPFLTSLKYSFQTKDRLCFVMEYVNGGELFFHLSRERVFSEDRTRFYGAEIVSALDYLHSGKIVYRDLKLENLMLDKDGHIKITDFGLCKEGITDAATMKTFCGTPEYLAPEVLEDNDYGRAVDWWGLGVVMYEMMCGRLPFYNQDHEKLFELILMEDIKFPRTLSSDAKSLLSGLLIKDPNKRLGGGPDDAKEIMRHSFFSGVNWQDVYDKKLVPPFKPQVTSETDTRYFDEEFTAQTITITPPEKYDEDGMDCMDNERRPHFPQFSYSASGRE
# Sequence of RAC-beta serine/threonine-protein kinase (Homo sapiens) (P31751 whole entry): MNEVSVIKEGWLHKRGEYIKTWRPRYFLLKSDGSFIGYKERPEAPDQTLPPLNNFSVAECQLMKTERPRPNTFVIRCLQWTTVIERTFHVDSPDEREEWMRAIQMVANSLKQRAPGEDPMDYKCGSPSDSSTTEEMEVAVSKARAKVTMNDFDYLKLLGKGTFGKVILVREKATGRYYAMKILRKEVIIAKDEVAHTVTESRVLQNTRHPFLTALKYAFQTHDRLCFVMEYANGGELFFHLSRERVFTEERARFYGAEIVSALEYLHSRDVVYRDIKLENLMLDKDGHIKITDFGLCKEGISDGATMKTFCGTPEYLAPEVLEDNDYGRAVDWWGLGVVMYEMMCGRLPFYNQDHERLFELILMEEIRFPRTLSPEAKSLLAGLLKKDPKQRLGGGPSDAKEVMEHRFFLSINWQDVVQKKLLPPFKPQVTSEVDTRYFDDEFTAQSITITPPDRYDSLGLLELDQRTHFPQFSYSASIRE
structure (smiles),measurement,setting,value
Nc1nc(-c2ccccn2)c(-c2ccc3ncccc3n2)s1,inhibition,[1],0.97%
same,inhibition,[2],0.96%
same,inhibition,[3],1.1%
same,inhibition,[4],1.5%
same,inhibition,[5],1.6%
same,inhibition,[6],1.17%
same,inhibition,[7],5.73%
same,inhibition,[8],1.87%
same,inhibition,[9],1.26%
same,inhibition,[10],-0.58%
CCn1c(-c2nonc2N)nc2c(C#CC(C)(C)O)nc(OC[C@@H](N)c3ccccc3)cc21,inhibition,[1],38.2%
same,inhibition,[2],85.2%
same,inhibition,[3],61.2%
same,inhibition,[4],91.1%
same,inhibition,[5],48.4%
same,inhibition,[6],87.2%
same,inhibition,[7],-1.09%
same,inhibition,[8],-0.69%
same,inhibition,[9],-0.18%
same,inhibition,[10],16.6%
COC(=O)Nc1nc2cc(Oc3ccc(NC(=O)Nc4cccc(C(=O)O)c4)cc3)ccc2[nH]1,inhibition,[1],-2.71%
same,inhibition,[2],-3.33%
same,inhibition,[3],-3.47%
same,inhibition,[4],-2.42%
same,inhibition,[5],-1.3%
same,inhibition,[6],-3.6%
same,inhibition,[7],2%
same,inhibition,[8],-0.77%
same,inhibition,[9],1.5%
same,inhibition,[10],-3.21%
CCn1c(-c2nonc2N)nc2ccncc21,inhibition,[1],0.31%
same,inhibition,[2],0.51%
same,inhibition,[3],0.98%
same,inhibition,[4],1.01%
same,inhibition,[5],-0.4%
same,inhibition,[6],-0.73%
same,inhibition,[7],0.85%
same,inhibition,[8],-3.7%
same,inhibition,[9],0.19%
same,inhibition,[10],2.02%
COc1cc(C)c(NC(=O)CN(C)C)cc1Nc1nc(Nc2cccc(F)c2C(N)=O)c2cc[nH]c2n1,inhibition,[1],1.35%
same,inhibition,[2],0.96%
same,inhibition,[3],0.81%
same,inhibition,[4],1.17%
same,inhibition,[5],0.86%
same,inhibition,[6],1.72%
same,inhibition,[7],12.9%
same,inhibition,[8],51.2%
same,inhibition,[9],8.5%
same,inhibition,[10],28.1%
Cc1nn(C)c2cc(N(C)c3ccnc(Nc4cccc(S(N)(=O)=O)c4)n3)ccc12,inhibition,[1],0.47%
same,inhibition,[2],0.23%
same,inhibition,[3],1.6%
same,inhibition,[4],2.15%
same,inhibition,[5],1.22%
same,inhibition,[6],1.54%
same,inhibition,[7],3.92%
same,inhibition,[8],3.28%
same,inhibition,[9],2.2%
same,inhibition,[10],10.5%
CC1=C(C(=O)Nc2ccc3[nH]ncc3c2)C(c2ccc(F)cc2)NC(=O)N1 (stereo not given),inhibition,[1],-0.22%
same,inhibition,[2],0.8%
same,inhibition,[3],0.33%
same,inhibition,[4],1.45%
same,inhibition,[5],0.5%
same,inhibition,[6],2.79%
same,inhibition,[7],5.16%
same,inhibition,[8],7.3%
same,inhibition,[9],2.44%
same,inhibition,[10],6.49%
O=C1NC(=O)C(c2ccc(Cl)cc2)=C1Nc1ccc(Cl)c(C(=O)O)c1,inhibition,[1],-1.69%
same,inhibition,[2],-1.52%
same,inhibition,[3],-2.06%
same,inhibition,[4],-1.58%
same,inhibition,[5],-1.65%
same,inhibition,[6],-1.06%
same,inhibition,[7],2.37%
same,inhibition,[8],-0.84%
same,inhibition,[9],-5.23%
same,inhibition,[10],-4.79%
CS(=O)(=O)Nc1ccc(N/C=C2\C(=O)Nc3ccccc32)cc1,inhibition,[1],-2.28%
same,inhibition,[2],-2.1%
same,inhibition,[3],-3.92%
same,inhibition,[4],-2.28%
same,inhibition,[5],-3.25%
same,inhibition,[6],1.91%
same,inhibition,[7],-1.94%
same,inhibition,[8],0.5%
same,inhibition,[9],-1.39%
same,inhibition,[10],-5.45%
CCc1cccc(NC(=O)Nc2ccc(Oc3ccc4nc(NC(=O)OC)[nH]c4c3)cc2)c1,inhibition,[1],1.36%
same,inhibition,[2],0.06%
same,inhibition,[3],1.23%
same,inhibition,[4],1.45%
same,inhibition,[5],2.78%
same,inhibition,[6],-0.71%
same,inhibition,[7],2.37%
same,inhibition,[8],2.68%
same,inhibition,[9],4.8%
same,inhibition,[10],15.6%
NC(=O)c1ccc(-c2nc(-c3ccccn3)c(-c3ccc4c(c3)OCO4)[nH]2)cc1,inhibition,[1],0.43%
same,inhibition,[2],0.86%
same,inhibition,[3],1.27%
same,inhibition,[4],1.16%
same,inhibition,[5],0.75%
same,inhibition,[6],0.48%
same,inhibition,[7],0.64%
same,inhibition,[8],5.54%
same,inhibition,[9],1.63%
same,inhibition,[10],6.3%
CCn1c(-c2nonc2N)nc2cncc(C(=O)N3CC[C@H](N)C3)c21,inhibition,[1],3.33%
same,inhibition,[2],19.5%
same,inhibition,[3],3.72%
same,inhibition,[4],13.3%
same,inhibition,[5],5.44%
same,inhibition,[6],32.9%
same,inhibition,[7],6.84%
same,inhibition,[8],8.03%
same,inhibition,[9],3.41%
same,inhibition,[10],10.7%
CNC(=O)c1cncc(/C=C/c2c(Cl)cccc2Cl)c1,inhibition,[1],-2.98%
same,inhibition,[2],-2.11%
same,inhibition,[3],-2.93%
same,inhibition,[4],-2.77%
same,inhibition,[5],-3.04%
same,inhibition,[6],0.11%
same,inhibition,[7],3.3%
same,inhibition,[8],4.35%
same,inhibition,[9],10.6%
same,inhibition,[10],8.22%
COc1cc2ncn(-c3cc(O[C@@H](C)c4ccccc4Cl)c(C(N)=O)s3)c2cc1OC,inhibition,[1],0.32%
same,inhibition,[2],1.3%
same,inhibition,[3],1.65%
same,inhibition,[4],1.94%
same,inhibition,[5],1.85%
same,inhibition,[6],1.32%
same,inhibition,[7],0.89%
same,inhibition,[8],2.39%
same,inhibition,[9],9.14%
same,inhibition,[10],4.64%
CC(=O)Nc1cccc(C#Cc2cncnc2Nc2ccc(OCc3cccc(F)c3)c(Cl)c2)n1,inhibition,[1],-0.69%
same,inhibition,[2],0.42%
same,inhibition,[3],-1.3%
same,inhibition,[4],-0.21%
same,inhibition,[5],-1.1%
same,inhibition,[6],-0.11%
same,inhibition,[7],0.73%
same,inhibition,[8],6.19%
same,inhibition,[9],1.16%
same,inhibition,[10],11.2%
Nc1nc(-c2ccc3c(c2)C(=Cc2cc(Br)c(O)c(Br)c2)C(=O)N3)cs1,inhibition,[1],-2.07%
same,inhibition,[2],-1.22%
same,inhibition,[3],-2.78%
same,inhibition,[4],-0.83%
same,inhibition,[5],-2.54%
same,inhibition,[6],-0.36%
same,inhibition,[7],0.91%
same,inhibition,[8],10.7%
same,inhibition,[9],-6.85%
same,inhibition,[10],22.8%
CCCN1CCC=C(c2ccc(Nc3nc(Nc4ccccc4C(N)=O)c4cc[nH]c4n3)c(C)c2)C1,inhibition,[1],0.97%
same,inhibition,[2],1.22%
same,inhibition,[3],1.3%
same,inhibition,[4],1.5%
same,inhibition,[5],-0.2%
same,inhibition,[6],5.51%
same,inhibition,[7],6.79%
same,inhibition,[8],31.4%
same,inhibition,[9],11.2%
same,inhibition,[10],20.5%
